The values below come from PubChem BioAssay (NCATS).

In one assay the test system is OV90. The assay can be described thus: Primary qHTS to identify gynecologic anti-cancer compounds using libraries of approved drugs and bioactive compounds (AID 1345084). Note: nearly all actives have a fitted effect of over 55% in size. As to conditions: Gynecologic cancer cell panel viability, ATPlite luminescence, 48 h; series mostly up to 57.5 µM. An outline of the steps: (§1)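 Five-point cytotoxicity, 48 h drug exposure at 37 C, 5% CO2, on cells seeded 16 h beforehand. ATP content read by ATPlite luminescence.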

The test system of another assay is SKOV3. The description is as above. As to conditions: Gynecologic cancer cell panel viability, ATPlite luminescence, 48 h; series mostly up to 57.5 µM. An outline of the steps:
as §1
On the technique in general: Cellular ATP, detected with luciferase, serves as a proxy for viable cell number.

The next assay concerns Tov-21-G. Described as above. As to conditions: Gynecologic cancer cell panel viability, ATPlite luminescence, 48 h; series mostly up to 57.5 µM. The method in brief: as §1
The subject of the next assay is Tov112D. The description is as above. As to conditions: Gynecologic cancer cell panel viability, ATPlite luminescence, 48 h; series mostly up to 57.5 µM. An outline of the steps: as §1
Assay [1] in a line: qHTS assay to identify inhibitors of the type 1 interferon - major histocompatibility complex class I in skeletal muscle: Counter screen cell viability and HiBit confirmation (AID 1347412). For all read-outs here: nearly all actives have a fitted effect of over 60% in size. As to conditions: iHSKM muscle cells + IFN-b, HiBiT or CellTiter-Glo, 24 h; for activity change, negative = inhibition: at 45.9 µM (top of the series). An outline of the steps: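 Duplicate plates, pinned identically: one read for HiBiT-tagged endogenous HLA-B luminescence, the other for ATP-content viability via CellTiter Glo. Cells were genome-engineered human myoblasts given 4 ng/ml IFN-b; compounds 12-pt, 1:3 from 46 uM final; 24 hr exposure.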
(In general: In qHTS, concentration-response curves come from the screen itself.)

Records with an inconclusive call do not appear. Unmarked numbers belong to inactive results. Activity calls are given as the source filed them. Calls come from the whole dose curve; as a rule, active = well fitted curve in the direction sought with a large enough effect; inconclusive = small, poorly fitted or top-dose-only effect, or another doubt; inactive = no such curve, though single readings can be large; an effect the other way counts as inactive or inconclusive.
% is set by controls: 0 for no effect and ±100 for the full control effect; potency is the fitted concentration of half-maximal effect.

In the case of `CC(C)(C)c1ccc2c(c1)CC[C@H]2NC(=O)Nc1cccc2[nH]ncc12`, the Potency entry in the assay with OV90, in the assay with SKOV3, with Tov-21-G and in the assay with Tov112D was “inactive” in each case.

Turning to `Cn1ncc(Cl)c1-c1cc(C(=O)N[C@H](CN)Cc2ccc(F)c(F)c2)oc1Cl`, the Potency is 14.1 µM (active) in the assay with OV90, 4.47 µM (active) with SKOV3 and 0.708 µM (active) with Tov-21-G.

As for `CC(=O)C1(C)CCC2C3C=C(C)C4=CC(=O)CCC4(C)C3CCC21C` (configuration not stated), the Potency result in the assay with OV90, in the assay on SKOV3, with Tov-21-G and in the assay with Tov112D was “inactive” each time.

Regarding `C/C=C\NC(=O)C1NC(=O)C(CC(N)=O)NC(=O)C(NC(=O)C(=O)C(C)CC)Cc2ccc(O)c(c2)-c2cccc3c2NC(=O)C3(O)C1O` (configuration not stated), the Potency result with OV90, in the assay on SKOV3 and in the assay on Tov112D was “inactive” each time. Moreover, the Potency in the assay on Tov-21-G was 4.47 µM (active).

As for `CC(C)=C1C[C@@]2(C)C(=CC1=O)CC[C@@H](OC(=O)/C(C)=C/CO)[C@@H]2C`, the Potency entry with OV90, in the assay on Tov-21-G and with Tov112D was “inactive” each time. The Potency in the assay on SKOV3 was 11.2 µM (active).

For the compound `C=C1CC2OC(=O)C(=C)C2C(OC(=O)/C(C)=C\C)CC2(C)OC1=CC2=O` (configuration not stated), the Potency entry in the assay on OV90 and in the assay on Tov112D was “inactive” each time. Further, the Potency with SKOV3 and in the assay with Tov-21-G was 11.2 µM (active) each time.

`CCS(=O)c1nc(-c2cccc(OCc3ccccc3)c2)cc(C(F)(F)F)n1` (configuration not stated): the Potency entry in the assay on OV90, in the assay on SKOV3, in the assay with Tov-21-G and in the assay with Tov112D was “inactive” each time.

Take `COc1ccc(C[C@H]2COC(=O)[C@@H]2Cc2ccc(O[C@@H]3O[C@H](CO)[C@@H](O)[C@H](O)[C@H]3O)c(OC)c2)cc1OC`: the Potency result with OV90, in the assay with Tov-21-G and in the assay with Tov112D was “inactive” each time. In addition, the Potency with SKOV3 is 4.47 µM (active).

Turning to `CN1CCN(c2ccc(Nc3cc(-c4cccc(-n5ccc6cc(C7CC7)cc(F)c6c5=O)c4CO)cn(C)c3=O)nc2)CC1`, the Potency result in the assay with OV90, in the assay on SKOV3, in the assay on Tov-21-G and in the assay with Tov112D was “inactive” each time.

`Nc1nc(Nc2ccc3c(c2)CCC(N2CCCC2)CC3)nn1-c1cc2c(nn1)-c1ccccc1CCC2` (configuration not stated): the Potency result in the assay with OV90 is “inactive”. In addition, the Potency was 7.08 µM (active) in the assay on SKOV3 and 22.4 µM (active) in the assay on Tov-21-G.

Turning to `CCCCC1CCN(CCCN2C(=O)CCc3ccccc32)CC1`, the Potency entry in the assay with OV90, in the assay with SKOV3, in the assay on Tov-21-G and with Tov112D was “inactive” in each case.

`CCNC(=O)C#Cc1ccc2c(C(=Nc3ccc(CN(C)C)cc3)c3ccccc3)c(O)[nH]c2c1`: the results for the Potency in assay [1] (HiBiT) and in assay [1] (Viability) were 17.6 µM (active) and 9.91 µM (active), respectively.

Consider `OC(c1ccc(-c2ccc(CN3CCN(Cc4ccncc4)CC3)cc2)c(F)c1)(C(F)(F)F)C(F)(F)F`, for which the activity change, negative = inhibition in assay [1] (HiBiT) is -18.6%; in assay [1] (Viability) it was -8.6%.

In the case of `CCn1nc(C2CCN(C(=O)CCO)CC2)nc1-c1cnc(N)c(-c2nnc(C(C)(C)C)o2)n1`, in assay [1] (HiBiT), the activity change, negative = inhibition is -28.4%.

In the case of `Cc1[nH]c(/C=C2\C(=O)Nc3ccc(F)cc32)c(C)c1C(=O)NCCN1CCCC1`, the activity change, negative = inhibition in assay [1] (Viability) is -1.6%.

On to `CC(=O)Nc1cccc(-c2csc(Nc3cc(C)ccn3)n2)c1`, for which the Potency entry with OV90, in the assay with Tov-21-G and with Tov112D was “inactive” in each case.

Consider `C/C=C(\C)C(=O)O[C@H]1C=C(CO)C(=O)[C@H](OC(C)=O)[C@H]1C(C)C`, for which the Potency entry in the assay on OV90 and in the assay on Tov112D was “inactive” throughout.

In the case of `COc1ccc(CCc2nc3cc(-c4c(C)noc4C)ccc3n2CC(C)N2CCOCC2)cc1Cl` (configuration not stated), the Potency entry with OV90, with Tov-21-G and in the assay with Tov112D was “inactive” in each case.

Regarding `COc1cc([C@H]2O[C@H](c3cc(OC)c4c(c3)OCO4)[C@H](C)[C@H]2C)cc(OC)c1OC`, the Potency in the assay on OV90 was 8.91 µM (active). The Potency result in the assay with Tov-21-G and in the assay with Tov112D was “inactive” each time.

On to `COc1cc2nc(N3CCN(C(=O)c4ccco4)C4CCCCC43)nc(N)c2cc1OC` (configuration not stated), for which the Potency result in the assay on OV90 and with Tov112D was “inactive” each time.

`C[C@@H]1O[C@@H](O[C@H]2[C@@H]3C=CO[C@@H](O[C@@H]4O[C@H](CO)[C@@H](O)[C@H](O)[C@H]4O)[C@@H]3[C@@]3(CO)O[C@@H]23)[C@H](O)[C@H](OC(=O)/C=C/c2ccccc2)[C@H]1O`: the Potency entry in the assay on OV90, with Tov-21-G and in the assay on Tov112D was “inactive” in each case.

As to `COC1=CC(=O)C[C@@H](C)[C@@]12Oc1c(Cl)c(OC)cc(OC)c1C2=O`, the Potency entry in the assay with OV90 was “inactive”. Moreover, the Potency in the assay with Tov112D was 0.1 µM (active).

Regarding `Fc1ccc(-c2nc(C3CCNCC3)sc2-c2ccnc(NC3CC3)n2)cc1`, the Potency result with OV90 and with Tov112D was “inactive” each time.

As for `CO[C@@H]1CC(OC2CCC3(C)C(CCC45CCC(C6=CC(=O)OC6)C(C)(CCC43)C5=O)C2)O[C@H](C)[C@@H]1O[C@@H]1O[C@H](CO[C@@H]2O[C@H](CO)[C@@H](O)[C@H](O)[C@H]2O)[C@@H](O)[C@H](O)[C@H]1O` (some centres not stated), the activity change, negative = cytotoxicity with OV90 was -22.2% [at 11.6 µM]. In addition, the Potency with Tov-21-G was 3.16 µM (active); with Tov112D, 2.82 µM (active).

Regarding `O=C(Nc1ccccc1)N1CCN(c2nc(-c3ccccc3)ns2)CC1`, the Potency result in the assay on OV90, in the assay on Tov-21-G and in the assay with Tov112D was “inactive” each time.

For the compound `Cc1cc(C(=O)Nc2cc(Nc3ccc4c(/C=C/c5ccccn5)n[nH]c4c3)ccc2F)n(C)n1`, the Potency entry in the assay with OV90, in the assay on Tov-21-G and with Tov112D was “inactive” throughout.
